Inconclusive results are not listed. Activity calls are given as the source filed them. Unless noted, the call rests on the fitted dose curve.
Columns and labels:
[1] = Nuclear factor erythroid 2-related factor 2/antioxidant responsive element (Nrf2/ARE) small molecule agonists: qHTS cell viability counter screen in human keratinocytes (AID 1919968; active means well fitted curve in the direction sought with a large enough effect in the repeat runs; an effect the other way counts as inactive or inconclusive; further: nearly all actives have a fitted effect of over 55% in size)
Procedure, shortened: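 Fluorescence read-out from CellTiter-Fluor after 1 h at 37 C. Wells held HaCaT-derived ARE-luciferase reporter cells (1,500/well) treated 23 h with DMSO-dissolved compounds. Run in the same wells as the luciferase agonist read.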

[2] = Nuclear factor erythroid 2-related factor 2/antioxidant responsive element (Nrf2/ARE) small molecule agonists: luciferase reporter gene qHTS assay in human keratinocytes (AID 1919969); further: nearly all actives have a fitted effect of over 35% in size
[3] = molecular target: Gonadotropin-releasing hormone receptor (Homo sapiens) (UniProt P30968); assay: Human gonadotropin-releasing hormone receptor (GnRHR) small molecule agonists, calcium flux assay in GnRHR-HEK293 cells (AID 1920063); further: nearly all actives have a fitted effect of over 35% in size
Procedure, shortened: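 Calcium-dye fluorescence, Ex/Em=480/540, recorded every 1 sec over 3 min after compound addition to GnRHR-HEK293 cells. Cells had been seeded 18 hours earlier and dye-loaded for 1 hour at 37 C. Fifteen concentrations, triplicates.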

[4] = molecular target: KiSS-1 receptor (Homo sapiens) (UniProt Q969F8); assay: Human kisspeptin (KISS1R) small molecule agonists, calcium flux assay in KISS1R-HEK293 cells (AID 1920064; active means well fitted curve in the direction sought with a large enough effect in the repeat runs; an effect the other way counts as inactive or inconclusive)
Procedure, shortened: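 Calcium flux read-out: kinetic fluorescence at Ex/Em=480/540, 1 s intervals over 3 min, after pin-tool compound addition to dye-loaded KISS1R-HEK293 cells. Fifteen concentrations, triplicates.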

[5] = G protein-coupled receptor (GPCR) small molecule agonists, calcium flux assay: HEK293 wild type cell line counter screen (AID 1920065)
Procedure, shortened: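 Agonist mode; 18 h seeding at 37 C, 1 h dye load at 37 C; compounds pinned from DMSO, ATP as positive control; kinetic fluorescence 480/540 nm, 3 min, 1 s reads; 15 concentrations, triplicate.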

[6] = p53 small molecule agonists, cell-based qHTS assay with human liver microsomes (AID 1963577);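 further: p53 response element beta-lactamase reporter cells with liver microsomes plus NADPH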
Procedure, shortened: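 In this qHTS, p53 response-element beta-lactamase cells receive test compound together with a microsome/NADPH activating system (0.5 mg/mL final each) and are incubated 16 h at 37 C before LiveBLAzer fluorescence detection.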

[7] = p53 small molecule agonists, cell-based qHTS assay with rat liver microsomes (AID 1963578)
Procedure, shortened: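 Agonist mode in p53RE-bla reporter cells, with compounds co-incubated 16 h at 37 C alongside 0.5 mg/mL rat liver microsomes and 0.5 mg/mL NADPH (final), followed by a 2 h LiveBLAzer detection step.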

[8] = p53 small molecule agonists, cell-based qHTS assay with human liver microsomes: qHTS cell viability counter screen (AID 1963579); further: nearly all actives have a fitted effect of over 45% in size
Procedure, shortened: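 Metabolically activated exposure: compounds, human liver microsomes and NADPH (0.5 mg/mL final apiece) were added to p53RE-bla cells seeded 5 h earlier, left 16 h at 37 C, and then assessed for viability by CellTiter-Glo luminescence.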

[9] = p53 small molecule agonists, cell-based qHTS assay with rat liver microsomes: qHTS cell viability counter screen (AID 1963580); further: nearly all actives have a fitted effect of over 45% in size
Procedure, shortened: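 Luminescent ATP readout (CellTiter-Glo, 30 min at room temperature) reports viability of p53RE-bla HCT-116 cells after 16 h at 37 C with test compounds under metabolic activation by rat liver microsomes and NADPH at 0.5 mg/mL final each.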

[10] = p53 small molecule agonists, cell-based qHTS assay: qHTS cell viability counter screen (AID 1963581); further: nearly all actives have a fitted effect of over 45% in size
Procedure, shortened: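 Cytotoxicity read-out: ATP-based luminescence (CellTiter-Glo, 30 min RT) measured in the same wells as the p53 reporter assay, HCT-116 p53RE-bla cells, 16 h compound exposure at 37 C.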

[11] = p53 small molecule agonists, cell-based qHTS assay (AID 1963582; active means well fitted activation curve with a large enough effect in the signal ratio in the repeat runs, not every such curve was filed as active; the % refers to the signal ratio)
Procedure, shortened: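 Fluorescence intensity read-out of a beta-lactamase reporter under a p53 response element. Cells were exposed to DMSO-dissolved compounds for 16 h at 37 C, then developed with FRET substrate for 2 h at RT.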

[12] = molecular target: 5-hydroxytryptamine receptor 2A (Homo sapiens) (UniProt P28223); assay: 5-hydroxytryptamine receptor 2A (HTR2A) small molecule antagonists, cell-based qHTS assay (AID 1963586); further: nearly all actives have a fitted effect of over 45% in size
Procedure, shortened: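 CHO cells stably expressing human HTR2A were plated for 18 h at 37 C, then loaded with calcium dye for 1 h. Compounds were preincubated 5 min at room temperature before DOI (4 nM solution) was added. Kinetic fluorescence was read for 3 min.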

[13] = molecular target: 5-hydroxytryptamine receptor 2A (Homo sapiens) (UniProt P28223); assay: 5-hydroxytryptamine receptor 2A (HTR2A) small molecule agonists, cell-based qHTS assay (AID 1963587); further: nearly all actives have a fitted effect of over 30% in size
Procedure, shortened: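 HTR2A-CHO cells, plated 18 h at 37 C/5% CO2, dye-loaded 1 h at 37 C; compounds in DMSO added by pin tool (agonist mode). Intracellular calcium flux read as kinetic fluorescence on FDSS over 2 min at 1 s intervals.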

[14] = molecular target: Muscarinic acetylcholine receptor M1 (Homo sapiens) (UniProt P11229); assay: Cholinergic receptor muscarinic 1 (CHRM1) small molecule antagonists, cell-based qHTS assay (AID 1963588); further: nearly all actives have a fitted effect of over 40% in size
Procedure, shortened: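 Compounds were tested at 15 concentrations in three independent runs. Dye-loaded CHRM1-CHO cells were exposed 5 min at room temperature before stimulation by acetylcholine added at 50nM. Intracellular calcium was read kinetically on FDSS for 3 min.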

[15] = molecular target: Muscarinic acetylcholine receptor M1 (Homo sapiens) (UniProt P11229); assay: Cholinergic receptor muscarinic 1 (CHRM1) small molecule agonists, cell-based qHTS assay (AID 1963589); further: nearly all actives have a fitted effect of over 35% in size
Procedure, shortened: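 Calcium flux read-out: kinetic fluorescence at 1 sec intervals after pin-tool compound addition to dye-loaded CHRM1-CHO cells (human M1). Agonist mode; 15 concentrations tested in triplicate independent runs.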

[16] = cAMP Responsive Elements (CRE) small molecule antagonists, cell-based qHTS assay (AID 1963591; active means well fitted inhibition curve with a large enough effect in the signal ratio in the repeat runs, not every such curve was filed as active; the % refers to the signal ratio)
Procedure, shortened: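 HEK293T CRE-bla; 18 h preincubation; compound pin-transfer; NKH477 0.25 uM final, 3 h, 37 C; LiveBLAzer FRET substrate 2 h RT.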

[17] = molecular target: Beta-2 adrenergic receptor (Homo sapiens) (UniProt P07550); assay: Adrenergic beta2 receptor (ADRB2) small molecule antagonists, cell-based qHTS assay (AID 1963592); further: series mostly up to about 92 µM; nearly all actives have a fitted effect of over 50% in size
Procedure, shortened: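 Assay format: CHO-ADRB2 cells, 18-20hr seeding at 37C/5% CO2, then compound plus 1nM isoproterenol agonist mix for 0.5hr RT. Homogeneous time-resolved fluorescence cAMP detection after 1hr, expressed as 665/615 nm ratio.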

[18] = molecular target: D(2) dopamine receptor (Homo sapiens) (UniProt P14416); assay: Dopamine D2 receptor (DRD2) small molecule agonists, cell-based qHTS assay (AID 1963594); further: nearly all actives have a fitted effect of over 35% in size
Procedure, shortened: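 HEK293 cells stably expressing DRD2 were cultured 24 h at 37 C, then given Ro20-1724 (0.1 mM final) and compounds for 10 min at room temperature. NKH477 (200nM) was then added for 30 min. cAMP was read by HTRF.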

[19] = molecular target: D(2) dopamine receptor (Homo sapiens) (UniProt P14416); assay: Dopamine D2 receptor (DRD2) small molecule antagonists, cell-based qHTS assay (AID 1963595; active means well fitted inhibition curve with a large enough effect in the signal ratio in the repeat runs, with a control signal flat; the % refers to the signal ratio)
Procedure, shortened: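 Human DRD2 antagonist qHTS measuring cAMP by HTRF. The cells are exposed to compound for 10 min, then to NKH477 (200 nM) and quinpirole (12 nM) for 30 min at RT, with Ro20-1724 (0.1 mM) present throughout.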

[20] = molecular target: Beta-2 adrenergic receptor (Homo sapiens) (UniProt P07550); assay: Adrenergic beta2 receptor (ADRB2) small molecule agonists, cell-based qHTS assay (AID 1963593);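 further: CHO cells stably overexpressing human ADRB2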
Procedure, shortened: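 CHO cells stably over-expressing ADRB2 were plated overnight at 37C, then dosed with compounds plus a stimulation mix containing 100uM IBMX and 25uM Ro-20-1724 for 0.5hr at room temperature. cAMP was measured by HTRF competition, 1hr.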
On the % scale 0 is the no-effect control and ±100 the full control effect.

Sequence of 5-hydroxytryptamine receptor 2A (Homo sapiens) (P28223 whole entry, looked up): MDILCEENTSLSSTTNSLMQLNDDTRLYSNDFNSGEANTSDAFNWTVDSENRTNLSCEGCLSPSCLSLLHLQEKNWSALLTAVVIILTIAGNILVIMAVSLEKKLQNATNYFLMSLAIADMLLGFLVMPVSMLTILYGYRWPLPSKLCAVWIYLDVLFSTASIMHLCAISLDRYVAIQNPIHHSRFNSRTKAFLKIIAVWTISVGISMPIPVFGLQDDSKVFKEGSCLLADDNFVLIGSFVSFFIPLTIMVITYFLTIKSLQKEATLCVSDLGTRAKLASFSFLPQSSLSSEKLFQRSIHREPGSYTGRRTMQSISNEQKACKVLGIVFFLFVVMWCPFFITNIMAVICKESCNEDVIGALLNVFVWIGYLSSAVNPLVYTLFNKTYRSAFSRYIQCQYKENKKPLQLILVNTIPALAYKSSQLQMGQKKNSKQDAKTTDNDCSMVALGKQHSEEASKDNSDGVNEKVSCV
Sequence of D(2) dopamine receptor (Homo sapiens) (P14416 whole entry, looked up): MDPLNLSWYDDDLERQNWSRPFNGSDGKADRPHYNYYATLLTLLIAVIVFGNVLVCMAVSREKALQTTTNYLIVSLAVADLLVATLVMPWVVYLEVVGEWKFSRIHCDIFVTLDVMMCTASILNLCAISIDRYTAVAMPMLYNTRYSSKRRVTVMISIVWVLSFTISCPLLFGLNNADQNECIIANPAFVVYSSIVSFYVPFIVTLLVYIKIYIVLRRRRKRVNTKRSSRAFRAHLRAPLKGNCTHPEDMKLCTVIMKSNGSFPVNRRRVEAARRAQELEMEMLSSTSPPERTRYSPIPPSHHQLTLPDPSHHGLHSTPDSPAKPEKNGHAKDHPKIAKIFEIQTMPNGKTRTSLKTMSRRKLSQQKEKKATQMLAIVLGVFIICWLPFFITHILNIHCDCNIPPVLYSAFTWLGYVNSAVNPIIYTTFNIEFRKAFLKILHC
Sequence of Gonadotropin-releasing hormone receptor (Homo sapiens) (P30968 whole entry, looked up): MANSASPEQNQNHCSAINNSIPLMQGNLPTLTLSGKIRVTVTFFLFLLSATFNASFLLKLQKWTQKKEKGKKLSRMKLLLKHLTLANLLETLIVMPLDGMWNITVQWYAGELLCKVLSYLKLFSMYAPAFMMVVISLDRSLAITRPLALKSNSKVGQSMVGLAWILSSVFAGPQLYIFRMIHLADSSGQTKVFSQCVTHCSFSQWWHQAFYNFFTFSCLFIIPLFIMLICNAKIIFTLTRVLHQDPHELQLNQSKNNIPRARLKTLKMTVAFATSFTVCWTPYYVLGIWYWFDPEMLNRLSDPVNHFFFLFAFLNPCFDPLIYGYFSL
Sequence of Beta-2 adrenergic receptor (Homo sapiens) (P07550 whole entry, looked up): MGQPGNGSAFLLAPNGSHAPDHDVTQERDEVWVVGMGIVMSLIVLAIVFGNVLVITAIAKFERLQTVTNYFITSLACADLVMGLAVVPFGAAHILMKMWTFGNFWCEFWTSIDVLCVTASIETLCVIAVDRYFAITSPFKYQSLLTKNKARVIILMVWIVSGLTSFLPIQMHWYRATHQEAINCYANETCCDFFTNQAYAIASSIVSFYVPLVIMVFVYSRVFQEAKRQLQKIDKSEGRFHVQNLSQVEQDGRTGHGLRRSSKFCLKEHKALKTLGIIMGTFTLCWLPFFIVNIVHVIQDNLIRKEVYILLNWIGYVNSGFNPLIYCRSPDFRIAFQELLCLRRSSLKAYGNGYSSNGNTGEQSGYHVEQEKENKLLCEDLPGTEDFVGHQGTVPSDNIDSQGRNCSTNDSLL
Sequence of KiSS-1 receptor (Homo sapiens) (Q969F8 whole entry, looked up): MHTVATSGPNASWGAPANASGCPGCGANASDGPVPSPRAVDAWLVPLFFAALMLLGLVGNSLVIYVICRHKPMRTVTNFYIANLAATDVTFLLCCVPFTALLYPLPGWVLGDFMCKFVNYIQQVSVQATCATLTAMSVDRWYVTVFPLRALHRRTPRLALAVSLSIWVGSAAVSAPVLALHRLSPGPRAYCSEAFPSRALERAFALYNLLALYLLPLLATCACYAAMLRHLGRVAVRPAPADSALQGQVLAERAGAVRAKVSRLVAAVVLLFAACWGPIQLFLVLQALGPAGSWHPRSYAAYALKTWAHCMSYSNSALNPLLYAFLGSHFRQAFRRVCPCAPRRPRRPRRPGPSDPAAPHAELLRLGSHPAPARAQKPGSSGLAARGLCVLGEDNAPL
Sequence of Muscarinic acetylcholine receptor M1 (Homo sapiens) (P11229 whole entry, looked up): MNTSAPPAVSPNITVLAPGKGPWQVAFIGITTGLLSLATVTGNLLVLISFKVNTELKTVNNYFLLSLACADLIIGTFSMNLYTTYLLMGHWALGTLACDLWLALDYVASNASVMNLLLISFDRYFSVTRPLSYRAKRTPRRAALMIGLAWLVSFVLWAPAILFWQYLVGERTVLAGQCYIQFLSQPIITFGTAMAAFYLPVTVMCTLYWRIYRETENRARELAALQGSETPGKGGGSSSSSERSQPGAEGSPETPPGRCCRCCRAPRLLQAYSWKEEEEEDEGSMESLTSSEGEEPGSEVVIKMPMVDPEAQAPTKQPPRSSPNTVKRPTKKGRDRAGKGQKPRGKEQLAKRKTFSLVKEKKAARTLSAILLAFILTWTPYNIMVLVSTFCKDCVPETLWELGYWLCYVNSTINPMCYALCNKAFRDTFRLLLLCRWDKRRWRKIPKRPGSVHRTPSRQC

CCCCCC1CCC(=O)O1 (centres undefined)
inactive: Potency [1] | Potency [2] | Potency [3] | Potency [4] | Potency [5] | Potency [6] | Potency [7] | Potency [8] | Potency [9] | Potency [10] | Potency [11] | Potency [12] | Potency [13] | Potency [14] | Potency [15] | Potency [16] | Potency [17] | Potency [18] | Potency [19]

COc1cc(/C=C/C(N)=O)cc(OC)c1OC
inactive: Potency [1] | Potency [2] | Potency [3] | Potency [4] | Potency [5] | Potency [6] | Potency [7] | Potency [8] | Potency [9] | Potency [10] | Potency [11] | Potency [12] | Potency [13] | Potency [14] | Potency [15] | Potency [16] | Potency [17] | Potency [19]

CCC(OCCCOC)OC(C)=O (centres undefined)
inactive: Potency [1] | Potency [2] | Potency [3] | Potency [4] | Potency [5] | Potency [6] | Potency [7] | Potency [8] | Potency [9] | Potency [10] | Potency [11] | Potency [12] | Potency [13] | Potency [14] | Potency [15] | Potency [16] | Potency [17] | Potency [20] | Potency [18] | Potency [19]

O=S(=O)(O)c1ccc2c(N=Nc3ccc(S(=O)(=O)O)c4ccccc34)c(O)c(S(=O)(=O)O)cc2c1
inactive: activity change, negative = cytotoxicity [1] -5.59% [at 8.39 µM] | activity, positive = activation [2] -0.366% [at 8.39 µM] | activity change [3] 18.3% [at 5.22 µM, active compounds read high] | activation [4] 0.398% [at 6.97 µM] | activation [5] 6.05% [at 5.23 µM] | activation [6] -6.7% [at 5.99 µM] | activation [7] -0.431% [at 5.99 µM] | activity change, negative = cytotoxicity [8] -6.02% [at 5.99 µM] | activity change, negative = cytotoxicity [9] -3.24% [at 5.99 µM] | activity change, negative = cytotoxicity [10] -2.08% [at 5.99 µM] | activation [11] -3.84% [at 5.99 µM] | activity, negative = inhibition [12] 0.404% [at 5.62 µM] | activation [13] 12.5% [at 7.02 µM] | activity, negative = inhibition [14] -10.6% [at 5.58 µM] | activation [15] 2.33% [at 6.97 µM] | activity change, negative = inhibition [16] -1.96% [at 8.39 µM] | activity change, negative = inhibition [17] -2.48% [at 8.39 µM] | activation [20] -0.404% [at 8.39 µM] | activation [18] -0.0629% [at 8.39 µM]

OCC1(CO)COCOC1
inactive: Potency [1] | Potency [2] | Potency [3] | Potency [4] | Potency [5] | Potency [6] | Potency [7] | Potency [8] | Potency [9] | Potency [10] | Potency [11] | Potency [12] | Potency [13] | Potency [14] | Potency [15] | Potency [17] | Potency [20] | Potency [18] | Potency [19]

CC(=O)Nc1c(I)cc(I)c(C(=O)O)c1I
inactive: Potency [1] | Potency [2] | Potency [3] | Potency [4] | Potency [5] | Potency [6] | Potency [7] | Potency [8] | Potency [9] | Potency [10] | Potency [11] | Potency [12] | Potency [13] | Potency [14] | Potency [15] | Potency [16] | Potency [17] | Potency [18] | Potency [19]
